Experimental findings from PubChem BioAssay AID1347150 (National Center for Advancing Translational Sciences (NCATS), 2019) are described below.

Records with an inconclusive call do not appear. A number with no mark means an inactive call. Activity calls are given as the source filed them. Calls come from the whole dose curve; as a rule, active = well fitted curve in the direction sought with a large enough effect; inconclusive = small, poorly fitted or top-dose-only effect, or another doubt; inactive = no such curve, though single readings can be large or run the other way. Numbered stars: 1 amine (or outer) side, 2 acyl side, 3 side chain; on linkers, the order of the positions; unused ones are H or OH. Bridge positions count the residues as written; N and C are the ends. Square brackets hold non-standard residues; d marks the D form. Peptide text beside a SMILES is read from it. I, II: the chains in the order shown. Actinocin(9to1) = Cc1c2oc3c(C)ccc(C(=O)[*:1])c3nc-2c(C(=O)[*:2])c(N)c1=O; NMeV = CN[C@H](C(=O)O)C(C)C; Sar = CNCC(=O)O

This experiment deals with Zika virus NS2B-NS3 protease (linked). The experiment can be described thus: Optimization screen NINDS AMC qHTS for Zika virus inhibitors: Linked NS2B-NS3 protease assay. The conditions noted are these: recombinant linked NS2B-NS3 protease, AMC fluorogenic substrate; series mostly up to 52.5 µM; activity change, negative = inhibition: at the top concentration. From the text: Avindra Nath, Ph.D., National Institute of Neurological Disorders and Stroke (NINDS), Bethesda, MD
Radhakrishnan Padmanabhan, Ph.D., Georgetown University (GU), Washington D.C.
Zika Virus causes congenital defects, including microcephaly and is associated with Guillain-Barre syndrome, eningoencephalitis and myelitis in infected adult. […] Using a target-based approach, we hope to establish a screening paradigm to uncover novel, cell-active NS2B-NS3 protease (Zika Virus) specific inhibitors from NCATS' collection of small molecules using qHTS.
Four assay panel was created to identify potential Zika Virus inhibitors. Namely, (1) GU unlinked NS2B-NS3 AMC tagged protease qHTS, (2) GU unlinked NS2B-NS3 Rhodamine tagged protease qHTS, (3) NINDS linked NS2B-NS3 AMC tagged protease qHTS, (4) NINDS linked NS2B-NS3 Rhodamine tagged protease qHTS. Active compounds were re-acquired and re-screened to confirm inhibition. Inhibitors were further screened against various confirmatory and counterscreens in dose response format.
Early Translation Branch (ETB)
National Center for Advancing Translational Sciences (NCATS), Rockville, MD
National Institute of Health (NIH), Bethesda, Maryland
For the linked assay, Nath lab (NINDS) provided the purified linked NS2B-NS3 protease which is consists of hydrophilic domain of NS2B linked to the NS3 protease domain by a flexible (-GGGGSGGGG-) linker. Control compound aprotinin is obtained from Thermo Scientific (#78432; Waltham, Massachusetts). NS2B-NS3 AMC substrate (Bz-Nle-Lys-Arg-Arg-AMC; Nle-KRR-AMC) purchased from Bachem (#I-1995; Torrance, CA). Ac-VKTGKR-AMC purchased from Genscript or Bachem, Ac-FAAGKR-AMC purchased from Genscript, Ac-GLVKRR-AMC purchased from Genscript, Ac-LKKR-AMC purchased from Genscript.
NINDS AMC linked NS2B-NS3 protease qHTS protocol:
Briefly, 3 microL of Zika virus linked NS2B-NS3 protease (1 nM for linked final concentration), in assay buffer (10 mM Tris-HCl pH 8.0 with 0.01% Tween 20) was dispensed into a 1,536-well solid-bottom black plate (Greiner Bio One, Monroe, NC). Twenty-three nL of compounds (final concentration range 7.28 nM to 114 microM) or control Aprotinin (final concentration range 3.47 nM to 114 microM) were transferred via Wako Pin-tool (Wako Automation, Richmond, VA). Samples were incubated (room temperature, protected from light) for 15 minutes followed by a 1 microL AMC substrate addition of (final concentration of 10 microM; Km = 18.3 µM). Plates were then read immediately on a ViewLux High-throughput CCD imager (PerkinElmer, Waltham, MA) equipped with standard UV fluorescence optics (340(30) nm excitation, 450(20) nm emission) then incubated (room temperature, protected from light) for 15 minutes (~20% conversion). The change in fluorescence intensity over the 15-minute reaction period was normalized against no-inhibitor and no-enzyme controls and the resulting percent inhibition data were fitted to a 4-parameter Hill equation. Aprotinin was used as the intraplate control.
Regarding `CCCCC(CC)CN=C(N)NC(N)=NCCCCCCN=C(N)NC(N)=NCC(CC)CCCC` (configuration not stated), the Potency was 19.2 µM (active).

Consider `CC1OC(OC2C(O)CC(OC3C(O)CC(OC4CCC5(C)C(CCC6C5CC(O)C5(C)C(C7=CC(=O)OC7)CCC65O)C4)OC3C)OC2C)CC(O)C1O` (configuration not stated), for which the “activity change, negative = inhibition” value is 4.68% [at 114 µM].

Turning to `Cc1c2oc3c(C)ccc(C(=O)N[C@@H]4C(=O)N[C@H](C(C)C)C(=O)N5CCC[C@H]5C(=O)N(C)CC(=O)N(C)[C@@H](C(C)C)C(=O)O[C@@H]4C)c3nc-2c(C(=O)N[C@@H]2C(=O)N[C@H](C(C)C)C(=O)N3CCC[C@H]3C(=O)N(C)CC(=O)N(C)[C@@H](C(C)C)C(=O)O[C@@H]2C)c(N)c1=O` (I: T[dV]P[Sar][NMeV] / II: T[dV]P[Sar][NMeV]; ester I:1-I:C, II:1-II:C; linker I:N-II:N via Actinocin(9to1)), the Potency entry was “inactive”.

For `C[C@H]1O[C@@H](O[C@H]2CC[C@@]3(C)[C@H](CC[C@@H]4[C@@H]3C[C@@H](O)[C@]3(C)[C@@H](C5=CC(=O)OC5)CC[C@]43O)C2)C[C@H](O)[C@@H]1O[C@H]1C[C@H](O)[C@H](O[C@H]2C[C@H](O)[C@H](O[C@@H]3O[C@H](CO)[C@@H](O)[C@H](O)[C@H]3O)[C@@H](C)O2)[C@@H](C)O1`, the “activity change, negative = inhibition” value was -19.2%.

`Cn1cnc([N+](=O)[O-])c1Sc1ncnc2nc[nH]c12`: the Potency entry is “inactive”.

As for `C[C@H]1O[C@@H](O[C@H]2[C@@H](O)C[C@H](O[C@H]3[C@@H](O)C[C@H](O[C@H]4CC[C@]5(C)C6C[C@@H](O)[C@]7(C)[C@@H](C8=CC(=O)OC8)CC[C@]7(O)C6CC[C@@H]5C4)O[C@@H]3C)O[C@@H]2C)C[C@H](O)[C@@H]1O` (some centres not stated), the “activity change, negative = inhibition” value is 0.817%.

For `CC(C)(C)CC(C)(C)c1ccc(OCCOCC[N+](C)(C)Cc2ccccc2)cc1`, the Potency entry was “inactive”.
